CRE Fsk mod: modulators of forskolin-stimulated CRE signaling in CHO cells; CHO CRE-bla reporter (cAMP response element driving beta-lactamase), forskolin EC10, beta-lactamase ratio; Potency, µM (highest dose often 38.2 µM), inactives show at the highest dose activity change, negative = inhibition, hits mostly activators; 2.5% of 71,000 active; active = well fitted activation curve with a large enough effect in the signal ratio, with a control signal flat, not every such curve was filed as active; inconclusive = small, poorly fitted or top-dose-only effect, or effect the other way, or a change in a side signal; the % refers to the signal ratio; also: % of control where 0% means no effect
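Titrated compounds plus EC10 NKH 477 on CHO CRE-bla cells, 3 h, 37 °C. CCF4, 2 h RT. Ratio 460/530 nm → AC50.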
ERK AVP inh: vasopressin-driven ERK pathway inhibition. HEK293-V1b, vasopressin-stimulated pERK AlphaScreen. Potency, µM (series often up to 57.5 µM), without a hit: at the highest dose activity, negative = inhibition, hits mostly inhibitors. 0.99% of 72,000 active. AID 995; also: % is scaled to controls: 0 for no effect and ±100 for the full control effect; nearly all actives have a fitted effect of over 55% in size
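Overnight-seeded V1b-HEK293 cells in 1% FBS got compound, then vasopressin (25 nM final, 5 min, 37C), then lysis buffer. AlphaScreen detection of phospho-ERK; activity normalized to basal and full-stimulation controls.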
HEK293 cAMP cs: raises cAMP in parental HEK293 cells, TSHR agonist counter-screen. parental HEK293 CNG cAMP sensor, membrane potential fluorescence. Potency, µM (series often up to 57.1 µM), for the others: at the top dose activation, actives largely listed as activators. 2.5% of 73,000 active. AID 938; also: % of control where 0% means no effect; nearly all actives have a fitted effect of over 55% in size
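Parental HEK 293 cells stably expressing a cAMP-gated CNG channel were loaded with membrane potential dye containing 100 uM RO 20-1724 for 60 min. Compound added for 30 min; depolarization read as fluorescence intensity at 590 nm.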
IkB signaling: inhibitors of IkB signaling in ABC-DLBCL cells; ABC-DLBCL IkBa-CBG/CBR dual luciferase ratio, 4 h; response scale: scaled: untreated 0%, proteasome inhibitor 100%; Potency, µM (titrated, usually from 57.1 µM), for inactives: top-dose IkBa stabilization activation; 0.04% of 110,000 active; AID 445; active = well fitted curve in the direction sought with a large enough effect in the signal ratio, not every such curve was filed as active; inconclusive = small, poorly fitted or top-dose-only effect, or a change in a side signal; the % refers to the signal ratio;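 also: the direction sought is a rising ratio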
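Curves were fitted separately to fusion (green), unfused (red) and ratio luminescence, then classed by r2, magnitude and activity. Cells: OCI-Ly3, 4 h compound plus doxycycline at 37C; 10 uM MG-132 defined full response.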
TSHR agonist: TSH receptor (human) agonism; P16473; HEK293-CNG-TSHR cells (CNG channel as cAMP sensor), membrane potential dye, cAMP; Potency, µM (doses to about 57.1 µM), without a hit: top-dose activation, actives largely listed as activators; 0.48% of 73,000 active; active = well fitted activation curve with a large enough effect in the main read-out, with a control signal flat, not every such curve was filed as active; inconclusive = small, poorly fitted or top-dose-only effect, or a change in a side signal; inactive = no such curve, though single readings can be large or run the other way; % of control where 0% means no effect;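 also: the control signal comes from parental cells without the receptor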
Target sequence (P16473 whole entry, looked up): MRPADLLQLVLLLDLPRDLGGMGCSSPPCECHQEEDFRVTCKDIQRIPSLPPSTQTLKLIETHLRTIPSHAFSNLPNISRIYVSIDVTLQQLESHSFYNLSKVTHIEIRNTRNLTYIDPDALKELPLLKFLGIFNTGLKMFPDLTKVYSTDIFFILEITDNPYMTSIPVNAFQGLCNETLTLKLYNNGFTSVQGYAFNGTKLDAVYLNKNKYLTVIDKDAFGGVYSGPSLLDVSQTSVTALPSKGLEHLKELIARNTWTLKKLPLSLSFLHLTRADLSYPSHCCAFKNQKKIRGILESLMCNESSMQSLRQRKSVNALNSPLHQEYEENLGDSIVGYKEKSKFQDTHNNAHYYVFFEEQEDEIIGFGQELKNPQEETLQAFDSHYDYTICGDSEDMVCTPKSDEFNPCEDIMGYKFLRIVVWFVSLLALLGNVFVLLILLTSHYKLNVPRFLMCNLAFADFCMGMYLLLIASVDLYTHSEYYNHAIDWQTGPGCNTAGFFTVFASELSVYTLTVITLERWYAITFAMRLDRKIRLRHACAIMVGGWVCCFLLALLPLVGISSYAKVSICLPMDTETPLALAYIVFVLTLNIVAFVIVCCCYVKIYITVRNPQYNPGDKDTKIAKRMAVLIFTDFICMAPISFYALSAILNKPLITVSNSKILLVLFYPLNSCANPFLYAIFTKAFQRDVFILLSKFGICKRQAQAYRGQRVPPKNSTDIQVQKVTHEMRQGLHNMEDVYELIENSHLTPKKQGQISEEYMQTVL
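cAMP rise detected as CNG-channel membrane depolarization by fluorescent dye (emission 590 nm), 30 min after compound, following 60 min dye loading containing 100 uM RO 20-1724 at room temperature. Cells: TSHR/CNG HEK 293, with parental CNG HEK 293 as control.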
Starred values were filed as active, the others as inactive; ? = inconclusive; . = no result shown; [ ] = another dose, or the depositor's remark. Compounds with a hit are over-represented: about 3.6% of the library has one in this group of screens. Unless noted, calls follow the shape of the dose curve; as a rule, active = well fitted curve in the direction sought with a large enough effect; inconclusive = small, poorly fitted or top-dose-only effect, or another doubt; inactive = no such curve, though single readings can be large; an effect the other way counts as inactive or inconclusive. Potency is read from the fitted curve at half-maximal effect.

SMILES	CRE Fsk mod	ERK AVP inh	HEK293 cAMP cs	IkB signaling	TSHR agonist
O=C(Nc1ccccc1)c1ccc2c(O)c(S(=O)(=O)c3ccc(Cl)cc3)c(=O)[nH]c2c1	.	.	.	1%	.
CCc1ccc(C2CC(=O)c3c([nH]c(C(=O)OC4CCCC4)c3C)C2)cc1 (stereo unspecified)	.	.	.	0%	.
C[C@@]12C[C@@H](O)[C@H]3[C@@H](CCC4=CC(=O)CC[C@]43C)[C@H]1CC[C@H]2C(=O)CO	-7%[17.1 µM]	-4%[25.7 µM]	7%[25.6 µM]	?	1%[25.6 µM]
COC(=O)[C@@]1(Cc2ccccc2)[C@H]2c3cc(C(=O)N4CCCC4)[nH]c3C[C@H]2CN1C(=O)c1ccccc1	2µM*	13%	13%	.	8%
COc1ccc(CCNC(=O)CCCn2c(=O)[nH]c3cc(OC)c(OC)cc3c2=O)cc1OC	-5%	-14%	-7%	-1%	-4%[11.4 µM]
CCCN(Cc1cc2cc(C)ccc2[nH]c1=O)S(C)(=O)=O	?	-17%	10%	?	5µM*
CCn1c(SCC(=O)OC)nc2sc3c(c2c1=O)CCC3	13µM*	?	13%	-4%	25%
CCOC(=O)c1cc2c(=O)n3ccccc3nc2n(C(C)C)c1=NC(=O)c1c(-c2c(F)cccc2Cl)noc1C	.	.	.	-2%	.
CCOC(=O)c1cc(-c2ccc(OC)cc2)n(CCC(=O)NC2CCC(C)CC2)c1C (stereo unspecified)	.	.	.	-1%	.
COc1cccc(CNc2ccc(S(N)(=O)=O)cc2)c1OC	10%	-10%	20%	-2%	2%
COc1cc(-c2noc(-c3ccco3)n2)cc(OC)c1OC	16µM*	-19%	-53%	-1%	?
Cc1ccc(CNC(=O)CN2N=C(c3ccc(C)cc3)CCC2=O)cc1	.	.	.	-3%	.
CCCCCCC1C(C#N)=C(N)OC2=C1C(=O)CC(C)(C)C2 (stereo unspecified)	10µM*	.	11%	2%	10%
CN1C[C@@H]2C(c3ccc(C(F)(F)F)cc3)C3(c4ccc(C#N)cc4)CC2(C3)[C@H]1c1ccccc1 (stereo partly specified)	.	-17%	.	.	.
CCc1nc(SCCO)c2oc3ccccc3c2n1	4µM*	?	2%	-4%	-14%
CC(c1ccccc1)N1CC(C(=O)N2CCN(c3ccccc3)CC2)CC1=O (stereo unspecified)	-10%	25µM*	3%	0%	4%
CCn1c(=O)n(CC(=O)NC2CCCC(C)C2C)c(=O)c2ccccc21 (stereo unspecified)	-6%	-11%	25µM*	?	?
CC1CN(C(=O)CSc2ncnc3sccc23)CC(C)O1 (stereo unspecified)	?	26%	1%	2%	7%
Cc1c(C(=O)NCc2ccc3c(c2)OCO3)oc2ccccc12	?	30%	25µM*	?	?
CCOc1ccc2nc(N3CCCC(C(=O)Nc4ccc(CC)cc4)C3)sc2c1 (stereo unspecified)	.	.	.	-2%	.
OC(CNc1nc2ccccc2s1)c1ccccc1 (stereo unspecified)	15%	25µM*	-9%	?	-5%
Cc1cnn(C(=S)NCc2ccco2)c1	5%	-6%	2%	7%	-11%
CCOC(=O)c1c(N)n(-c2ccc(C)c(C)c2)c2nc3ccccc3nc12	.	.	.	-1%	.
COC(=O)c1ccccc1NC(=O)CSc1nc2ccccc2c(=O)[nH]1	7.9µM*	-18%	?	6%	?
Cc1cc(-c2nnco2)c(C)n1-c1ccccc1	?	-18%	20µM*	0%	?
SMILES	CRE Fsk mod	ERK AVP inh	HEK293 cAMP cs	IkB signaling	TSHR agonist
COc1cc(-c2nc(S(=O)(=O)c3ccccc3)c(N3CCOCC3)o2)cc(OC)c1OC	1.3µM*	?	-2%	-1%	9%
CCOC(=O)c1nnn(-c2nonc2N)c1COc1cc(C)c(Cl)c(C)c1	-3%	21%	?	?	?
COCCNc1nc(C(C)(C)C)nc2c1nnn2Cc1ccccc1Cl	3%	13%	2.5µM*	0%	?
Cc1oc(-c2ccccc2F)nc1CS(=O)(=O)CC(=O)N1CCOCC1	-2%	-15%	32µM*	-3%	?
Cn1c(C(=O)NCc2cccnc2)cc2sc(Cl)cc21	.	.	25µM*	.	?
CCc1nc(SCC(=O)Nc2ccccc2C(=O)OC)n[nH]1	?	-8%	7%	0%	-2%

Source: PubChem
